# Activity calls are given as the source filed them.
# How the values were obtained:
# [1] = target: Albumin (Bos taurus) (UniProt P02769); assay: bovine serum albumin binders on microarray, profiling panel, artefact control for SMM control protein annotation, biochemical, small-molecule microarray, Alexa647 label, 635/667 nm fluorescence (AID 1118); conditions: BSA-A647 binding, fluorescence 635 nm, higher = more signal;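 further: score merges 667 nm emission intensity and signal-to-noise per printed compound spot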
# [2] = small-molecule microarray binders of probe aXIP, primary screen, biochemical, NeuroSMM set, 635/667 nm fluorescence (AID 1119); conditions: higher = more signal, called active from +8 up or from −8 down;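 further: probe is the protein aXip251-270 applied at 1 µg/mL to compound-printed slides; binding of probe to printed compounds measured as 667 nm fluorescence plus signal to noise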
# [3] = small-molecule binders of probe aNOTCH3, primary screen, biochemical, small-molecule microarray, 635/667 nm fluorescence (AID 1120); conditions: higher = more signal;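 further: probe is a biotin-tagged antibody raised against NOTCH3 rather than NOTCH3 protein; score merges spot fluorescence near 667 nm with spot signal to noise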
# [4] = small-molecule binders of probe aNOTCH2, primary screen, biochemical, small-molecule microarray, 635/667 nm fluorescence (AID 1121); conditions: higher = more signal;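 further: score merges feature fluorescence read at 667 nm with its signal to noise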
# [5] = target: Carbonic anhydrase 2 (Homo sapiens) (UniProt P00918); assay: CAII small-molecule binders, profiling panel, biochemical, small-molecule microarray, Alexa647-labelled CAII (AID 1122); conditions: CAII-A647 binding fluorescence, higher = more signal
# [6] = COS7 lysate on small-molecule microarray, probe aHis, 635 nm (AID 1123); conditions: COS7 cell lysate, fluorescence, higher = more signal;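 further: z-score combines 667nm fluorescence intensity with signal-to-noise per printed compound spot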
# [7] = compound binding in COS7 lysate, probe aLAP1, primary screen, cell lysate, small-molecule microarray (AID 1124); conditions: probe aLAP1, fluorescence, higher = more signal;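 further: lysate comes from COS7 cells expressing LAP1 and is applied at 0.3 µg/mL; score merges spot fluorescence near 667 nm with signal-to-noise over triplicate slides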
# [8] = test system: Sam68 (KHDRBS1); assay: Sam68 small-molecule binders, primary screen, biochemical, small-molecule microarray, 635 nm fluorescence (AID 1125); conditions: small-molecule microarray binding, higher = more signal;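 further: score merges 667 nm channel intensity with signal to noise over triplicate slides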
# [9] = test system: Chordin-like protein 2 (CHRDL2); assay: CHRDL2 small-molecule binders, primary screen, biochemical, small-molecule microarray, 635 nm fluorescence (AID 1126); conditions: small-molecule microarray binding, fluorescence 635 nm; higher = more signal;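 further: printed compound slides probed with Chrdl2 protein at 4 µg/mL for 1 h at 4 C; score merges 667 nm emission intensity with signal to noise over three replicate slides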
# [10] = target: Concanavalin-A (Canavalia ensiformis) (UniProt P02866); assay: ConA small-molecule binders, primary screen, artefact control for SMM control protein annotation, biochemical, small-molecule microarray, Alexa647 label, 635 nm (AID 1127); conditions: ConA-A647 binding fluorescence, higher = more signal;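 further: z combines 667 nm emission intensity with signal-to-noise across three replicate slides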
# [11] = anti-His antibody binders, primary screen, artefact control for SMM control protein annotation, biochemical, small-molecule microarray, 635 nm fluorescence (AID 1128); conditions: anti-His Alexa647 antibody binding, higher = more signal;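 further: score merges feature fluorescence with signal-to-noise for each printed compound spot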
# [12] = test system: Human papillomavirus type 1a E7 protein (residues 1-88); assay: HPV1a E7 small-molecule binders, primary screen, biochemical, small-molecule microarray, residues 1-88, 635 nm (AID 1129); conditions: small-molecule microarray binding, fluorescence 635 nm; higher = more signal
# [13] = target: Focal adhesion kinase 1 (Homo sapiens) (UniProt Q05397); assay: small-molecule microarray binders of FAK, primary screen, biochemical, 635/667 nm fluorescence, BSA, DTT (AID 1130); conditions: PTK2 binding, 635 nm fluorescence, higher = more signal;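 further: composite of spot emission at 667 nm and signal to noise over triplicate slides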
# [14] = test system: Fibrinogen (Alexa647-labelled); assay: fibrinogen binders on compound microarrays, profiling panel, artefact control for SMM control-protein annotation, biochemical, small-molecule microarray, 635/667 nm fluorescence (AID 1131); conditions: fibrinogen-A647 binding fluorescence, higher = more signal;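 further: z-score merges 667 nm fluorescence with per-spot signal-to-noise over triplicate slides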
# [15] = target: Follistatin (Homo sapiens) (UniProt P19883); assay: follistatin binders on small-molecule microarrays, primary screen, biochemical, small-molecule microarray, 635/667 nm fluorescence (AID 1132); conditions: FST binding, 635 nm fluorescence, higher = more signal
# [16] = target: Fibroblast growth factor 2 (Homo sapiens) (UniProt P09038); assay: FGF2 binders on small-molecule microarrays, primary screen, biochemical, small-molecule microarray, 635/667 nm fluorescence (AID 1133); conditions: small-molecule microarray binding, FGF2, fluorescence 635/667; higher = more signal
# [17] = mitochondrial membrane potential change in A549 cells, profiling panel, cell-based, JC-1 fluorescence, basal, 24 h, 100 nL (AID 1138); conditions: higher = more signal;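 further: A549 lung adenocarcinoma cells under basal conditions with no added stimulus; test concentration not given here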
# [18] = test system: Lefty1; assay: Lefty1 binders on small-molecule microarrays, primary screen, biochemical, small-molecule microarray, 635/667 nm fluorescence (AID 1139); conditions: small-molecule microarray binding, fluorescence 635/667; higher = more signal
# [19] = test system: wheat germ agglutinin (Triticum aestivum), Alexa647-labelled; assay: wheat germ agglutinin binders on compound microarrays, profiling panel, artefact control for SMM control-protein annotation, biochemical, small-molecule microarray, 635/667 nm fluorescence (AID 1140); conditions: WGA-A647 binding, 635 nm fluorescence, higher = more signal;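 further: score merges 667 nm feature emission with signal to noise over triplicate slides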
# [20] = target: Luciferin 4-monooxygenase (Photinus pyralis) (UniProt P08659); assay: firefly luciferase enzyme inhibitors, primary screen, biochemical, luminescence, purified enzyme, 2006 set (AID 1141); conditions: SteadyGlo luminescence, 30 min, higher = more signal, called active from +8 up or from −8 down;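 further: cell-free assay with purified firefly luciferase at 100 ng per well in PBS; test concentration not given here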
# Chain of Luciferin 4-monooxygenase (Photinus pyralis) (P08659 whole entry, looked up): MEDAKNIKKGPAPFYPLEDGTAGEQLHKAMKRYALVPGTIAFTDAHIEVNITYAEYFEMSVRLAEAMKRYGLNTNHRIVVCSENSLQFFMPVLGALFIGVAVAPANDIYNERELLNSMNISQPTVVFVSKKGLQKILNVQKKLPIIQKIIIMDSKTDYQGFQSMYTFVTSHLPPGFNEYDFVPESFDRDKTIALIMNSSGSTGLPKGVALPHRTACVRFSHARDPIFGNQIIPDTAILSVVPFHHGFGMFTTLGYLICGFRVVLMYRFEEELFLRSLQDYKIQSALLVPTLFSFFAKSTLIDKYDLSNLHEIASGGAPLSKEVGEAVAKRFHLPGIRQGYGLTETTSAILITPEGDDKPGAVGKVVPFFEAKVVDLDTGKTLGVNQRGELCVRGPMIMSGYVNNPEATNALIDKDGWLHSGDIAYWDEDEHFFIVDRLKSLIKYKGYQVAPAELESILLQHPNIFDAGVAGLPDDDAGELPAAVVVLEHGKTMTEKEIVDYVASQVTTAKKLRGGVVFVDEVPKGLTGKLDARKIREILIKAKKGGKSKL
# Chain of Follistatin (Homo sapiens) (P19883 whole entry, looked up): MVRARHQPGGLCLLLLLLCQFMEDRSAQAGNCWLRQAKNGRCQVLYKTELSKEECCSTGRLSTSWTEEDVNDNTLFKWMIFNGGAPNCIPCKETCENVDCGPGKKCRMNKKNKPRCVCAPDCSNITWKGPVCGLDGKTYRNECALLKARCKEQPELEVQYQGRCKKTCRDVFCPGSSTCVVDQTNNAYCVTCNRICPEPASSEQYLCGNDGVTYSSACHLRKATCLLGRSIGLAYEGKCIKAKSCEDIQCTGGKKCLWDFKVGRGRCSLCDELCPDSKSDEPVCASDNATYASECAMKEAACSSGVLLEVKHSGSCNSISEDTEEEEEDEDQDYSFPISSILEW
# Chain of Albumin (Bos taurus) (P02769 whole entry, looked up): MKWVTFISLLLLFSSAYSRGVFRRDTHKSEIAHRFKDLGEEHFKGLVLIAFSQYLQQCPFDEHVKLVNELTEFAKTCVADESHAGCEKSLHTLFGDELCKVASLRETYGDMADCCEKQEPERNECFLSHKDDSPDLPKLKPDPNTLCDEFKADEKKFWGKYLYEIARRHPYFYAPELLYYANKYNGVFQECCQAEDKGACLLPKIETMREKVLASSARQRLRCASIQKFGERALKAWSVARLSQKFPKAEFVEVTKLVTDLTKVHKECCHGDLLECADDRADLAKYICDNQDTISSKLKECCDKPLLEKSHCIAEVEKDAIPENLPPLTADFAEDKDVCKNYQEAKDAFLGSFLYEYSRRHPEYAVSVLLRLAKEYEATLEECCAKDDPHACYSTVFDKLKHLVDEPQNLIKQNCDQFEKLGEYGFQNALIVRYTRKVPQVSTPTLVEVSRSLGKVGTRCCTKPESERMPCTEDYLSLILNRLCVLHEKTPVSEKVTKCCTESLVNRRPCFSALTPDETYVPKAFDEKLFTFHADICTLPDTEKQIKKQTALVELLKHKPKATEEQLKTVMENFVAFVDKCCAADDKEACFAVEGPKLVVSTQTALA
# Chain of Focal adhesion kinase 1 (Homo sapiens) (Q05397 whole entry, looked up): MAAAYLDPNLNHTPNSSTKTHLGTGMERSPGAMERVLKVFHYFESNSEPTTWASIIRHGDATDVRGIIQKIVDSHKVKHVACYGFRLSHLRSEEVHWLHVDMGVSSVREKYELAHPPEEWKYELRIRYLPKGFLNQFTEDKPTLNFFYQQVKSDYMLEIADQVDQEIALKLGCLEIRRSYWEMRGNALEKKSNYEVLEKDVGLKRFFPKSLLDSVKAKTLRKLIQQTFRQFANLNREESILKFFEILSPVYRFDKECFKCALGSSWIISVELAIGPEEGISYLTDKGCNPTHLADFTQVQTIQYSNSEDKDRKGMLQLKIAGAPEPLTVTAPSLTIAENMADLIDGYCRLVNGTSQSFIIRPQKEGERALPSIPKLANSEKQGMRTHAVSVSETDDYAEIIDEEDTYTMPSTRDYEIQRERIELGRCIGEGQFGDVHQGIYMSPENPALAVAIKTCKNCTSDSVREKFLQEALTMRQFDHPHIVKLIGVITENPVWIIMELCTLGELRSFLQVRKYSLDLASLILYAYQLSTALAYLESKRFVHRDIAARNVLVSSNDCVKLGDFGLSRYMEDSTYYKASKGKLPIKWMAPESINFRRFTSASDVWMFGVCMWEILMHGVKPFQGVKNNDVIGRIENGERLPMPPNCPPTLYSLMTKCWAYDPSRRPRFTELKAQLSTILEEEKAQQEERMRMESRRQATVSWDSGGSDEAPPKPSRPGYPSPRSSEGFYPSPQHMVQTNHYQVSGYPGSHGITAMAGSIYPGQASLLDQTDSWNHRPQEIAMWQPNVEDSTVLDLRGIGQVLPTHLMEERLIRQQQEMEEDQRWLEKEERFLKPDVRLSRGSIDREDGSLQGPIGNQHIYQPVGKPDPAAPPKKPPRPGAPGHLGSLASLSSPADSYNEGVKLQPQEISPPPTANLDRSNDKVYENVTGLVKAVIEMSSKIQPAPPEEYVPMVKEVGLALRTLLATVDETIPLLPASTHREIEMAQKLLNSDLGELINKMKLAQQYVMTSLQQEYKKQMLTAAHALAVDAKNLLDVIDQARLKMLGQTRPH
# Chain of Fibroblast growth factor 2 (Homo sapiens) (P09038 whole entry, looked up): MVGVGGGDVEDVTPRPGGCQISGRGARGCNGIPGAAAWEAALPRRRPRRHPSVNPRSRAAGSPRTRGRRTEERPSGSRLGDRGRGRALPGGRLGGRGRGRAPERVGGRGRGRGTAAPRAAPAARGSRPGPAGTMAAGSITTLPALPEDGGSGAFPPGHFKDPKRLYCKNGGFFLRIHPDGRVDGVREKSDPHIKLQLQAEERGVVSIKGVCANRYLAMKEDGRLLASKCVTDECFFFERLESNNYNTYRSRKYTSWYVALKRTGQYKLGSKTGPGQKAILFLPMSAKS
# Chain of Concanavalin-A (Canavalia ensiformis) (P02866 whole entry, looked up): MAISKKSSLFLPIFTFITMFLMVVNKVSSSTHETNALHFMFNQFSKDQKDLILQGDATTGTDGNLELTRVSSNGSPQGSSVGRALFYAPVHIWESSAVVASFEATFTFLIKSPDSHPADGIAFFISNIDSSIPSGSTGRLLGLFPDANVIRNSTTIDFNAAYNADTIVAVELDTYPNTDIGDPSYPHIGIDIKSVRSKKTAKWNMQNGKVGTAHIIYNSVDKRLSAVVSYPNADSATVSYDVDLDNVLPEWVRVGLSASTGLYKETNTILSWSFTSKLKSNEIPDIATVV
SMILES,composite z-score [1],composite Z-score [2],composite z-score [3],composite z-score [4],composite z-score [5],composite z-score [6],composite z-score [7],composite z-score [8],composite z-score [9],composite z-score [10],composite z-score [11],composite z-score [12],composite z-score [13],composite z-score [14],composite z-score [15],composite z-score [16],z-score [17],composite z-score [18],composite z-score [19],z-score [20]
OC[C@H]1O[C@H](C#Cc2ccccc2)C=C[C@@H]1O,0.475,0.131 (inactive),-0.0647,-0.101,-0.0795,0.171,-0.647,0.0701,0.622,0.341,-0.0558,0.202,0.0213,0.624,0.634,0.147,0.462,0.409,0.189,-1.47 (inactive)
COC(=O)[C@H](C)NC(=O)CCC1CC(OC(=O)NCc2ccc3c(c2)OCO3)CC2(CCCC(COC(=O)NCc3ccccc3)O2)O1 (stereo not given in full),-0.372,0.264 (inactive),-0.0072,-0.156,0.192,0.849,-0.0296,1.26,0.133,0.829,0.554,0.938,-0.0996,0.332,0.653,0.718,1.05,0.827,0.0082,0.464 (inactive)
COC(=O)[C@H](C)NC(=O)CCC1CC(OC(=O)NCc2cccc3ccccc23)CC2(CCCC(COC(=O)NCCCN3CCCC3=O)O2)O1 (stereo not given in full),0.559,-0.0448 (inactive),0.0485,-0.132,0.378,0.519,0.0377,1.32,0.131,1.1,0.383,1.11,0.926,0.821,0.413,0.0982,-0.262,1.23,0.485,0.86 (inactive)
CSCC[C@@H]1NC(=O)CC=C[C@@H](C)COC(=O)[C@H](C)COC1=O,-0.891,3.62 (inactive),-0.172,0.059,-0.682,-0.808,-0.848,1.02,1.64,-2.98,-1.14,-1.34,-0.697,-3.03,1.45,1.95,1.64,1.85,-0.663,-1.95 (inactive)
CCN1C(=O)[C@H]2[C@H]3[C@H](O)[C@H](O)CC(=NOCC(C)C)[C@H]3CC[C@H]2C1=O,-0.369,-0.14 (inactive),0.108,-0.204,-0.15,-0.302,0.0041,0.0597,0.843,-0.238,0.341,0.551,-0.0956,-0.326,0.818,0.4,-0.087,0.717,-0.312,0.404 (inactive)
CC(CCN1CCCc2nc(C)c(C)cc21)=NO[C@H](C)c1cn([C@H](CO)Cc2ccccc2)nn1,0.177,0.271 (inactive),0.159,-0.112,0.236,0.497,0.0249,1.28,0.618,-0.113,0.906,0.474,0.402,0.166,0.564,0.559,-0.776,0.931,0.108,0.0837 (inactive)
CC(CCC(=O)OC[C@H]1O[C@H](C#Cc2ccccc2)C=C[C@@H]1Oc1ccc(C)cc1)=NOC(C)CN1CCCCc2nc(C)c(C)cc21 (stereo not given in full),0.473,1.48 (inactive),-0.0377,0.161,0.346,0.938,0.214,0.313,-0.168,-0.207,-0.578,0.203,0.603,-0.626,-0.463,-0.426,0.856,-0.034,0.222,1.08 (inactive)
CC(=O)OC[C@H]1O[C@@H](ON=C(C)CCC(=O)OC[C@H]2O[C@H](C#Cc3ccccc3)C=C[C@@H]2Oc2ccc(C)cc2)[C@H](OC(C)=O)[C@@H](OC(C)=O)[C@@H]1OC(C)=O,0.635,-0.0164 (inactive),0.0493,-0.0714,0.273,0.989,0.0582,1.3,0.549,0.943,0.48,0.843,0.108,0.705,0.753,1.26,1.08,0.648,0.307,-0.305 (inactive)
CO[C@H]1COC(=O)[C@H](CCSC)NC(=O)CC=C[C@@H](C)[C@H](OC)COC(=O)[C@@H](OCc2ccccc2)C=C[C@@H]1C,-0.798,1.04 (inactive),-0.043,-0.153,-0.173,-0.919,0.0916,0.835,1.45,-0.257,0.657,0.116,-0.0918,-0.84,1.23,0.689,-1.19,1.3,-0.36,1.28 (inactive)
COc1ccc2c(c1)O[C@@H](c1cccc(C(F)(F)F)c1)[C@H](O)C2=O,0.442,0.115 (inactive),-0.152,-0.0761,0.0122,-0.0749,0.0318,0.642,0.647,0.494,0.0408,0.584,0.0103,0.289,0.282,0.656,0.903,0.309,0.408,0.335 (inactive)
CO[C@H]1COC(=O)CC=C[C@@H](C)COC(=O)[C@H]2CCCN2C(=O)CC=C[C@H]1C,-0.893,0.297 (inactive),-0.122,-0.166,-0.516,-0.916,0.449,0.536,1.19,-0.923,-0.19,-1.54,-0.0701,-1.05,1.46,1.96,1.06,1.68,-0.604,-1.32 (inactive)

# From PubChem BioAssay
